Source: ChEMBL document CHEMBL1201862, “PubChem BioAssay data set” (2004)
The campaign covered roughly 400,000 compounds. About 2,100 (0.53%) were called active. Not shown: some 14% with an inconclusive outcome. The rule behind the calls is not given here. The list comes from a sample in which actives are over-represented; it also holds similar structures and randomly drawn compounds.

target: Ataxin-2 (Homo sapiens) (UniProt Q99700); experiment: qHTS for Inhibitors of ATXN expression.; type: functional
Sequence (Q99700 whole entry): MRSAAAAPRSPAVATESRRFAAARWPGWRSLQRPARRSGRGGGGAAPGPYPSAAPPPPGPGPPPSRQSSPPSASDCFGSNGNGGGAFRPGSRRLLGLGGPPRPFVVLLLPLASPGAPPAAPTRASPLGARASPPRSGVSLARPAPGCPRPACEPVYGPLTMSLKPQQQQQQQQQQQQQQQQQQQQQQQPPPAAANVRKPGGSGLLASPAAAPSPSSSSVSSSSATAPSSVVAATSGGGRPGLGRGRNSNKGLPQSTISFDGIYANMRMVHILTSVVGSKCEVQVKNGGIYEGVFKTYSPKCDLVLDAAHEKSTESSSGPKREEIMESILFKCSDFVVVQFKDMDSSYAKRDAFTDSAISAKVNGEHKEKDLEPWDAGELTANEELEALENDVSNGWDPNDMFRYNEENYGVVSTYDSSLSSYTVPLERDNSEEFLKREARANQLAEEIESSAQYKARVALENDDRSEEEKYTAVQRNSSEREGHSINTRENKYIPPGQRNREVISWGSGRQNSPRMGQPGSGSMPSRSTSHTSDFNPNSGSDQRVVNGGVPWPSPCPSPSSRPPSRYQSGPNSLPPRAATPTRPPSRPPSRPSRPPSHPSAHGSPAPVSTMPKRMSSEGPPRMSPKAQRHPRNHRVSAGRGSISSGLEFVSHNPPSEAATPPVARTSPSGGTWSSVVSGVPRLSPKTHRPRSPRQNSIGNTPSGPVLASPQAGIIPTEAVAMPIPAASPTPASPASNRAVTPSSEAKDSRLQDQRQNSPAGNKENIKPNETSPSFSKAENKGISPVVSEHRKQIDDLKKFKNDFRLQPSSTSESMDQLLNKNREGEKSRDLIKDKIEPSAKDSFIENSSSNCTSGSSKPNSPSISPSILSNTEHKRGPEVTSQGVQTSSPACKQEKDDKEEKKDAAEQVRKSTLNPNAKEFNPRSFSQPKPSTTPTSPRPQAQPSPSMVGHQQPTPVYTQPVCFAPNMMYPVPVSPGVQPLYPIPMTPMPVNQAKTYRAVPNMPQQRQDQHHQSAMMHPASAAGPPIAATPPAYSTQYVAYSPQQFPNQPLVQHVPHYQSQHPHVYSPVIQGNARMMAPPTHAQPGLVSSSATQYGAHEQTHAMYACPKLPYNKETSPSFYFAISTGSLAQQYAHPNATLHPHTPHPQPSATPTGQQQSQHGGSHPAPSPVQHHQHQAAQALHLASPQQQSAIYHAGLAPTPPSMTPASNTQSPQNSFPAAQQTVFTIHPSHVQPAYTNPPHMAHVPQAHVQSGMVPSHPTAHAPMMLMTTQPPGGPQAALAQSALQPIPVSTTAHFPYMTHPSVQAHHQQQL

Row | SMILES | Potency
1 | COc1cccc(C=O)c1OCCCOc1cccc2cccnc12 | 39.8 µM (active)
2 | COCC(=O)Nc1nc2n(n1)C(c1ccc(Cl)cc1)CC(c1ccc(OC)cc1)N2 (stereo not drawn) | inactive
3 | CCCCC(NC(=O)Cc1c(C)c2cc3c4c(oc3cc2oc1=O)CCCC4)C(=O)O (stereo not drawn) | inactive
4 | COc1ccc(CCNC(=O)C(=O)NCc2ccc(Cl)cc2)cc1OC | inactive
5 | Cc1ccc(S(=O)(=O)NCCNc2ccc(Br)c(C)c2)cc1 | inactive
6 | N=c1c2c(ncn1Cc1ccco1)Oc1ccc3ccccc3c1C2c1ccccc1 (stereo not drawn) | 12.6 µM (active)
7 | C=CCn1c2ccccc2c(=O)c2cc(C#CC[C@@H](C)O)ccc21 | inactive
8 | O=[N+]([O-])c1cc(C(F)(F)F)cc([N+](=O)[O-])c1NCCN=C(S)Nc1ccc(Cl)c(Cl)c1 | 39.8 µM (active)
9 | CC(C)CC(=O)/C=C/n1c(=S)oc2ccccc21 | 31.6 µM (active)
10 | OC[C@@H]1[C@@H](c2ccccc2)C(c2ccc(F)cc2)=NN1c1ccccc1 | inactive
11 | COc1cc(C2CC(c3cccnc3)=NN2c2ccc(F)cc2)cc(OC)c1OC (stereo not drawn) | inactive
12 | COCC(=O)OC1CCn2c1nc1c2C(=O)C(C)=C(NC(C)=O)C1=O (stereo not drawn) | 10 µM (active)
13 | CN1CCN(/N=C/c2ccc(N(c3ccccc3)c3ccccc3)cc2)CC1 | 31.6 µM (active)
14 | O=c1nc2n(-c3ccccc3F)c3ccccc3cc-2c(=O)[nH]1 | inactive
15 | CC1CCN(Cc2c(O)ccc3c2O/C(=C\c2ccco2)C3=O)CC1 | inactive
16 | CCCCn1c(NC(=O)c2ccco2)c(S(=O)(=O)c2ccc(C)cc2)c2nc3ccccc3nc21 | inactive
17 | CC1(C(=O)Nc2cccc3ccccc23)CC1(Br)Br (stereo not drawn) | inactive
18 | CCCCn1/c(=N\C(=O)c2ccco2)c(C(=O)OCC)cc2c(=O)n3cccc(C)c3nc21 | inactive
19 | CCCCCCCCN1C(=O)[C@H](CC(=O)N2CCN(C(=O)c3ccco3)CC2)C[C@@]2(C(=O)OCC)CCCC=C12 | 14.1 µM (active)
20 | Cc1cc(OCC(=O)N2CCC(O)(c3ccc(Cl)cc3)CC2)c2c(C)cc(=O)oc2c1 | inactive
21 | Cc1cc(C)nc(NS(=O)(=O)c2ccc(N/C=C\C(=O)c3cccs3)cc2)n1 | inactive
22 | CCOC(=O)c1cc2c(=O)n3ccccc3nc2n(Cc2ccco2)/c1=N\C(=O)c1ccc(C)c(C)c1 | inactive
23 | COc1cccc(/C=C/c2nc(C#N)c(N3CCCCCC3)o2)c1 | inactive
24 | Cc1cc(NC(=O)CCC(=O)N(CC(=O)NC2CCCC2)Cc2ccccc2Cl)no1 | inactive
25 | Cc1c(CC(=O)NCC(=O)O)c(=O)oc2cc3oc4c(c3cc12)CCCC4 | inactive

Row | SMILES | Potency
26 | O=C(NCc1ccc2c(c1)OCO2)c1nc(S(=O)(=O)Cc2ccccc2F)ncc1Cl | 20 µM (active)
27 | Cn1c(Cl)cnc1C1CC(=O)c2cc(Cl)ccc2O1 (stereo not drawn) | 39.8 µM (active)
28 | CCCc1nc2ccc(C(=O)OC)cn2c1Cc1ccccc1C(F)(F)F | 39.8 µM (active)
29 | COc1cccc2cc(C(=O)C3=C(O)C(=O)N(CCN(C)C)C3c3ccc(Cl)cc3)oc12 (stereo not drawn) | inactive
30 | COc1ccccc1CNc1ccc(Br)cn1 | inactive
31 | Cc1cccc(/N=C/c2cc(Br)cc(Cl)c2O)c1 | inactive
32 | Cc1ccc(NN2C(=O)C=C(c3ccc(Cl)cc3)C2=O)cc1 | 28.2 µM (active)
33 | O=C(c1cccc(F)c1)N1CCCC(C(=O)N2CCN(c3ccccc3)CC2)C1 (stereo not drawn) | inactive
34 | CCOc1ccccc1CNS(=O)(=O)c1c[nH]cn1 | inactive
35 | CCOC(=O)CSC1=N/C(=C/c2ccc(-n3cncn3)cc2)C(=O)N1C(C)=O | inactive
36 | COc1cccc(OCC(=O)Nc2ccccc2-c2ccccc2)c1 | inactive
37 | Cc1cc2nn(-c3ccc(Cl)cc3)nc2cc1N | inactive
38 | COc1cc(/C=C2\CCC/C(=C\c3ccc(O)c(OC)c3)C2=O)ccc1O | 35.5 µM (active)
39 | COc1ccc(-c2cc(-c3ccc(N)cc3)nc(N)c2C#N)cc1OC | inactive
40 | O=C(N/N=C/c1cc2c3c(c1O)CCCN3CCC2)c1ccccc1O | inactive
41 | Cc1ccccc1NC(=O)COc1ccc(Br)cc1C | inactive
42 | Cc1ccc(S(=O)(=O)N(C)C)cc1-n1c(SCC(=O)N(C)C)nc2ccccc2c1=O | inactive
43 | CC(C)N(Cc1ccccc1)C(=O)COC(=O)c1cnc(Cl)c(Cl)c1 | 39.8 µM (active)
44 | CCCCCn1c(-c2cccc(C)c2)nc2ccccc21 | 35.5 µM (active)
45 | COc1ccc(-c2nc3ccc(C)cn3c2Cc2ccc(C)cc2)cc1OC | 20 µM (active)
46 | CCOc1ccc(OCC)c(NC(=O)CN(c2ccc(C)cc2)S(=O)(=O)c2c(C)n[nH]c2C)c1 | 35.5 µM (active)
47 | COc1ccc(C#Cc2c(C=O)n(C)c3ccccc23)cc1 | inactive
48 | O=C1c2ccccc2-c2ncnc3c(N4CCOCC4)cc(N4CCOCC4)c1c23 | 17.8 µM (active)
49 | Cc1ccc(/C=C2\SC(=S)N(CCC(=O)NNC(=O)c3ccncc3)C2=O)cc1 | inactive
50 | Cc1cc(OC(C)C(=O)NC2CC(C)(C)NC(C)(C)C2)c2c(C)c(C)c(=O)oc2c1 (stereo not drawn) | inactive

Row | SMILES | Potency
51 | CN(/N=C/c1cc(Cl)cc(Cl)c1O)C(=S)NC(C)(C)C | inactive
52 | Cc1ccc(N(C)C(CNS(=O)(=O)c2ccccc2)c2ccccc2)cc1 (stereo not drawn) | 25.1 µM (active)
53 | COc1cc(C(=O)NCCc2csc(-c3ccc(Cl)cc3)n2)cc(OC)c1OC | 28.2 µM (active)
54 | Oc1nc2cc3ccccc3cc2nc1C(F)(F)F | inactive
55 | Cc1nc(N/N=C/c2cccc([N+](=O)[O-])c2)cc(N2CCCCC2)n1 | inactive
56 | CCOC(=O)c1sc2nc(-c3cccnc3)ccc2c1N | inactive
57 | O=C(NCCc1csc(-c2cccnc2)n1)c1ccc(Br)o1 | inactive
58 | CCN(CC)CC(=O)Nc1sc(C)c(C)c1C(=O)c1ccc(C)cc1 | inactive
59 | CCc1cc(=O)oc2c(CNCc3ccccc3F)c(O)c(Cl)cc12 | inactive
60 | COc1ccc(C(=O)N[C@H](C(=O)NCCc2ccc3c(c2)OCCO3)C(C)C)cc1 | inactive
61 | COc1cccc(NC(=O)CN(C)C(=O)[C@@H]2CCCN2C(=O)c2cccs2)c1 | inactive
62 | CCOc1ccc(CCNC(=O)C2CCCN(c3nnc(C)c4c(C)n(-c5ccccc5)nc34)C2)cc1 (stereo not drawn) | 31.6 µM (active)
63 | CN(CC(=O)Nc1c(Cl)cccc1Cl)C(=O)C1CC(=O)N(Cc2ccccc2)C1 (stereo not drawn) | inactive
64 | CC(C)C(=O)Nc1ccc(C(=O)N/N=C/c2cc(Br)cc(Br)c2O)cc1 | inactive
65 | CCN(CC)c1ccc2cc(C(=O)NNC(=O)c3ccc(S(=O)(=O)N4CCCCC4)cc3)c(=O)oc2c1 | inactive
66 | CC(C)(C)OC(=O)NCC(=O)Oc1cc2oc(=O)cc(-c3ccccc3)c2cc1Cl | inactive
67 | Nc1c(C(=O)c2ccccc2)sc2nsc(SCCN3CCOCC3)c12 | inactive
68 | COc1ccc(NC(=O)CSc2nnc3n2CCCCC3)cc1S(=O)(=O)N1CCOCC1 | inactive
69 | CCN(CC)c1ccc2cc(-c3nc4ccccc4[nH]3)c(=O)oc2c1 | inactive
70 | Cc1c(C)c2ccc(O[C@@H]3O[C@H](CO)[C@@H](O)[C@H](O)[C@H]3O)c(C)c2oc1=O | inactive
71 | Cc1[nH]n(-c2ccccc2)c(=O)c1N=Nc1c(O)cc(S(=O)(=O)N(C)C)c2ccccc12 | 4.47 µM (active)
72 | Cc1onc(-c2c(Cl)cccc2Cl)c1C(=O)NNC(=O)c1c(-c2c(Cl)cccc2Cl)noc1C | inactive
73 | CC(C)CC1C(=O)N(Cc2cn(CCC3OCCCO3)nn2)CCS(=O)(=O)N1Cc1ccc(-c2ccc(Cl)nc2)cc1 (stereo not drawn) | 31.6 µM (active)
74 | COc1ccc(COc2ncnc3ccc(Br)cc23)cc1F | inactive
75 | CCC(NC(C)C)C(O)c1ccc(O)c2[nH]c(=O)ccc12 (stereo not drawn) | inactive

Row | SMILES | Potency
76 | CC(=O)c1ccc(NC(=O)COC(=O)Cc2ccsc2)cc1 | inactive
77 | O=C(NCCCN1CCCCC1)c1[nH]c2ccccc2c1Sc1ccc(Cl)cc1 | 39.8 µM (active)
78 | O=C(/C=C/c1cn(CC(O)CN2CCCCCC2)c2ccccc12)c1cccs1 (stereo not drawn) | inactive
79 | CCCCCc1cc(=O)oc2c(C(CCN3CCCC(C)C3)c3ccc(OC)cc3)c(OC)cc(OC)c12 (stereo not drawn) | 31.6 µM (active)
80 | O=C(NC(=O)c1c(F)cccc1F)O/N=C1\CCCc2occc21 | inactive
81 | O=c1c2cc([N+](=O)[O-])cc([N+](=O)[O-])c2[nH]n1-c1ccccc1 | 22.4 µM (active)
82 | NC(Cc1ccc([N+](=O)[O-])cc1)=NOC(=O)c1cccc(Br)c1 | inactive
83 | OC(c1cccc(Cl)c1)c1nc(-c2ccc(C(F)(F)F)cc2)c[nH]1 (stereo not drawn) | 39.8 µM (active)
84 | Cc1ccc(NC(=O)Cn2ncc(Cl)c(Cl)c2=O)cc1S(=O)(=O)N1CCCCC1 | 31.6 µM (active)
85 | O=C/C(=N\Nc1ccccc1)C(=O)c1ccc(Cl)cc1 | 9.47 µM (active)
86 | N#Cc1c(N)n(-c2ccc(C(=O)O)cc2)c2nc3ccccc3nc12 | inactive
87 | CCCCCCCCCCOC(=O)Cn1c(COc2ccc(Cl)cc2)[n+](C)c2ccccc21 | 25.1 µM (active)
88 | C(=N\NC1=NCCN1)/c1ccncc1 | inactive
89 | Cc1occc1C(=O)N/N=C/c1cccc2ccccc12 | inactive
90 | Brc1cc(-c2ccccc2)nc(-c2ccccc2)n1 | 39.8 µM (active)
91 | Cc1[nH]c2ccccc2c1/C=C/C(=O)c1ccncc1 | inactive
92 | Fc1ccc2cnc(-c3ccccc3)c(-c3cc(C(F)(F)F)cc(C(F)(F)F)c3)c2c1 | 35.5 µM (active)
93 | Nc1nc(-c2ccc(Cl)cc2)c(N=Nc2ccc(S(=O)(=O)N3CCOCC3)cc2)s1 | 29.9 µM (active)
94 | COC/C=C/C1=CC2=CC(=O)C(C)(OC(=O)c3cnc4ccccc4n3)C(=O)C2=CN1Cc1ccccc1 (stereo not drawn) | 12.6 µM (active)
95 | OCc1ccc(N=Nc2ccccc2)cc1 | inactive
96 | Cc1c(NC(=O)CCC2CCCCC2)cc(C(=O)N2CCOCC2)cc1[N+](=O)[O-] | inactive
97 | Cc1nc(Sc2ccc(Cl)cc2)c(C#N)c(C)c1[N+](=O)[O-] | inactive
98 | CCCCNc1c(N)n(CCC)c(=O)[nH]c1=O | inactive
